Results taken from the supplement of paper PMC13392028.

Tested on: PvIESI-1 RRM domain (Plasmodium vivax PVP01_0939900 aa 896-1203, GST fusion)
Test: RBNS R-value (6-mer enrichment in protein-bound RNA vs input library) (ratio); higher = stronger binding preference; the methods of the paper give 50 / 100 / 500 nM protein instead
Experimental: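 RNA Bind-n-Seq: recombinant GST-tagged IESI-1 RRM domain was incubated at room temperature with a random 40-nt in vitro transcribed RNA library at 250, 500 or 1000 nM protein. Bound RNA was pulled down on glutathione beads and sequenced. R-value is the enrichment of each 6-mer in the bound RNA relative to the input library. Each 6-mer sits inside the random 40-mer context, not as an isolated oligo. Values are replicate 1 only.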

Sequence | RBNS R-value (protein concentration: 250 nM) | RBNS R-value (protein concentration: 500 nM) | RBNS R-value (protein concentration: 1000 nM)
UGAUGC | 3.72 | 4.04 | 3.95
GUGAUG | 3.26 | 3.57 | 3.34
UUGAUG | 4.85 | 5.06 | 4.68
GAUGAG | 2.33 | 2.49 | 2.4
CGAUGA | 2.37 | 2.7 | 2.6
GAUGUG | 2.3 | 2.53 | 2.31
UUUGAU | 3.94 | 4.25 | 3.98
CACCCG | 1.41 | 1.76 | 1.77
GAUUUC | 2.32 | 2.49 | 2.38
GGUGAU | 1.97 | 2.19 | 2.15
AUGAUG | 5.14 | 5.26 | 5.02
AGUGAU | 2.41 | 2.69 | 2.63
GAUGCC | 1.89 | 2.11 | 2.06
AUGAUA | 3.08 | 3.49 | 3.64
